# Where “and” joins values, the source holds several entries; their conditions need not be identical. Identical values can stand only once. Records with an inconclusive call do not appear. The source holds several records for some structures; these can differ, active in one and inactive in another. Calls of active or inactive are those of the source. Rule for the calls, unless noted: active = hit-call score of the fitted dose curve at least 0.9, where 1 is the maximum; inactive = score below 0.9.
# Read-out: not listed separately
# Test: BSK_SAg_Proliferation: Cell Proliferation Assessment in the BioMAP Diversity Plus: SAg Assay (AID 2283095);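 note: relative cell number as total protein by SRB absorbance in sub-confluent culture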
# Details: primary human HUVEC with PBMC
# Procedure, shortened: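 Relative cell number in the endothelial cell/PBMC co-culture was quantified at 96 h by SRB staining (0.1% SRB, 10% TCA fixation, read at 560 nm). Curves were fitted in both directions relative to DMSO baseline.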
Compound,AC50,outcome
CCOC(=O)C(C#N)=C(c1ccccc1)c1ccccc1,14.1 µM (active),inactive
Clc1cc(Cl)c(-c2c(Cl)c(Cl)cc(Cl)c2Cl)cc1Cl,14.3 µM (active),–
COc1ccc(OC)c(N=Nc2c(O)ccc3ccccc23)c1,2.25 µM (active),–
IC(I)I,–,inactive
O=C1OC[C@H](Cc2cccc(O)c2)[C@H]1Cc1cccc(O)c1,–,inactive
O=CN1CCOCC1,–,inactive
CC=Cc1ccc(OCC)c(O)c1,–,inactive
C=C(C)[C@H]1CC=C(C)C(=O)C1,–,inactive
CC(=O)c1c(C)c([N+](=O)[O-])c(C(C)(C)C)c([N+](=O)[O-])c1C,–,inactive
C=CC(C)(O)CCC=C(C)C (stereo unspecified),–,inactive
CC1(C)C2=CCCC(C)(C)[C@]23CC[C@H]1C3,31.6 µM (active),–
C[C@@H]1CCN(C(=O)[C@H](CCCN=C(N)N)NS(=O)(=O)c2cccc3c2NC[C@H](C)C3)[C@@H](C(=O)O)C1,–,inactive
COc1cc(Cl)c(OC)cc1N,–,inactive
CCCCCCC(CO)CCCC (stereo unspecified),37.3 µM (active),inactive
CC(=O)Nc1ccc(C(=O)CCl)cc1,0.92 µM (active),–
CCCCCC(C=O)=Cc1ccccc1,33.1 µM (active),–

Compound,AC50,outcome
CS(=O)(=O)c1ccc(C2=C(c3ccccc3)C(=O)OC2)cc1,–,inactive
CN(C)C(=O)Nc1ccc(Oc2ccc(Cl)cc2)cc1,–,inactive
CC(C=O)Cc1ccc(C(C)(C)C)cc1 (stereo unspecified),–,inactive
COc1ccc(CCN2CCC(Nc3nc4ccccc4n3Cc3ccc(F)cc3)CC2)cc1,6.38 µM (active),–
CC(CN=Cc1ccccc1O)N=Cc1ccccc1O (stereo unspecified),–,inactive
CN(C)C(=S)SC(=S)N(C)C,0.0189 µM (active),–
CC1(C)CCC[C@]2(C)[C@H]3CCO[C@]3(C)CC[C@@H]12,33.6 µM (active) and 32.7 µM (active),–
O=C(Nc1ccc2c(O)c(N=Nc3ccc(N=Nc4ccc(S(=O)(=O)O)cc4)cc3)c(S(=O)(=O)O)cc2c1)c1ccccc1,–,inactive
O=C1OC2(c3ccccc31)c1ccc(O)c(Br)c1Oc1c2ccc(O)c1Br,8.3 µM (active),–
CN(c1nccc(=O)[nH]1)C1CCN(c2nc3ccccc3n2Cc2ccc(F)cc2)CC1,–,inactive
CCC(C)c1cc([N+](=O)[O-])cc([N+](=O)[O-])c1OC(=O)OC(C)C (stereo unspecified),9.53 µM (active),–
C1=CC2C3C=CC(C3)C2C1 (stereo unspecified),–,inactive
CC(=O)C1(C)CC2=C(CCCC2(C)C)CC1C (stereo unspecified),9.65 µM (active),–
CCCCN(CCCC)C(=O)N(CCCC)CCCC,7.83 µM (active),–
CS(=O)(=O)OCCCCOS(C)(=O)=O,–,inactive
C=C(C)C(=O)OCCOCCOCCOC(=O)C(=C)C,–,inactive

# Read-out: not listed separately
# Test: BSK_SAg_SRB: Viability Assessment in the BioMAP Diversity Plus: SAg Assay (AID 2283096);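 note: cells read one day after compound addition; hits may be either gain or loss of signal compared with DMSO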
# Details: primary human HUVEC with PBMC
# Procedure, shortened: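 This overt-cytotoxicity endpoint quantifies protein in human endothelial/PBMC co-cultures at 24 h using SRB absorbance (560 nm) after trichloroacetic acid fixation. Values reflect signal change from the DMSO negative control, fitted bidirectionally.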
Compound,outcome,AC50
O=C1OC[C@H](Cc2cccc(O)c2)[C@H]1Cc1cccc(O)c1,inactive,–
C=C(C)[C@H]1CC=C(C)C(=O)C1,inactive,–
CN(C)C(=S)SC(=S)N(C)C,inactive,–
O=C(Nc1ccc2c(O)c(N=Nc3ccc(N=Nc4ccc(S(=O)(=O)O)cc4)cc3)c(S(=O)(=O)O)cc2c1)c1ccccc1,inactive,–
O=C1OC2(c3ccccc31)c1ccc(O)c(Br)c1Oc1c2ccc(O)c1Br,inactive,–
CCC(C)c1cc([N+](=O)[O-])cc([N+](=O)[O-])c1OC(=O)OC(C)C (stereo unspecified),–,20 µM (active)

# Biological target: human CYP2C9, CYP2C9 (gene 1559) (UniProt P11712)
# Sequence (P11712 whole entry, looked up): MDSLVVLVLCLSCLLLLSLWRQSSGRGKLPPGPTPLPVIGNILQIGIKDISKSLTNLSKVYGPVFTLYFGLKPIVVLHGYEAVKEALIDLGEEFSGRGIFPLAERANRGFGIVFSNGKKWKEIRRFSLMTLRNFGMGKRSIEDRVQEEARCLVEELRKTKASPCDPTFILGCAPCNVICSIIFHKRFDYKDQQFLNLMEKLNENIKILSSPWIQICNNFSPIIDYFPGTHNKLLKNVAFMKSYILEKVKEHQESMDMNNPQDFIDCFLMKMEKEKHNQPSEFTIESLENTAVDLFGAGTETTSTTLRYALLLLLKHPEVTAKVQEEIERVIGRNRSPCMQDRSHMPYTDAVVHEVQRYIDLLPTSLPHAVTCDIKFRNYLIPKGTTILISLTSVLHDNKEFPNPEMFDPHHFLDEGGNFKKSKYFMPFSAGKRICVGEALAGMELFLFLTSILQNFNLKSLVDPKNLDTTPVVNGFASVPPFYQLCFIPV
# Test: NVS_ADME_hCYP2C9: NovaScreen (NVS) CYP450-related Enzyme Activity (ADME) Assay for human CYP2C9 (AID 2283108; active = hit-call score of the fitted dose curve at least 0.9, where 1 is the maximum)
# Details: not given
# Procedure, shortened: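 Cell-free assay of recombinant human CYP2C9 produced in Sf9 cells, with enzyme activity read by fluorescence intensity 0.75 h after compound addition. Loss of signal versus an acetonitrile negative control indicates inhibition. Primary screen used 10 uM in duplicate; actives were retested in concentration series.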
Compound,AC50,outcome
C=C(C)[C@H]1CC=C(C)C(=O)C1,0.597 µM (active),–
COc1cc(Cl)c(OC)cc1N,–,inactive
CS(=O)(=O)OCCCCOS(C)(=O)=O,16 µM (active),–

# Biological target: Cytochrome P450 2C19 (Homo sapiens) (UniProt P33261)
# Test: NVS_ADME_hCYP2C19: NovaScreen (NVS) CYP450-related Enzyme Activity (ADME) Assay for human CYP2C19 (AID 2283113; active = hit-call score of the fitted dose curve at least 0.9, where 1 is the maximum;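 for AC50: potency for inhibition seen as loss of fluorescent signal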)
# Details: not given
# Experimental: NVS_ADME_hCYP2C19 is a biochemical, single-readout assay that uses extracted gene-proteins from insect cells in a cell-free assay. Measurements were taken 1 hour after chemical dosing in a 96-well plate.NVS_ADME_hCYP2C19 is one of one assay component(s) measured or calculated from the NVS_ADME_hCYP2C19 assay. It is designed to make measurements of enzyme activity, a form of enzyme reporter, as detected with fluorescence intensity signals by Fluorescence technology.Data from the assay component NVS_ADME_hCYP2C19 was analyzed into 1 assay endpoint. This assay endpoint, NVS_ADME_hCYP2C19, was analyzed in the positive analysis fitting direction relative to Acetonitrile as the negative control and baseline of activity. Using a type of enzyme reporter, loss-of-signal activity can be used to understand changes in the enzymatic activity as they relate to the gene CYP2C19. Furthermore, this assay endpoint can be referred to as a primary readout, because this assay has produced multiple assay endpoints where this one serves a enzymatic activity function. To generalize the intended target to other relatable targets, this assay endpoint is annotated to the cyp intended target family, where the subfamily is xenobiotic metabolism.
# Binding assays used specific radioligands (tritiated, iodinated) with non-radioactive competitive displacement ligands in agonist or antagonist protocols (as indicated) and various reference compounds and inhibitors to titrate specific binding to receptors and transporters. Most enzyme assays (CYPs, kinases, phosphatases, proteases, HDACs) used recombinant protein and specific substrates (fluorescence mostly, some colorimetric and radioactive) and inhibitors, followed by a biochemical separation of substrate and product. All assays for the biochemical HTS were initially run in duplicate at a single concentration (10 uM for CYP450 assays and 25 uM for all others). […] Each assay was run with positive and negative controls, and concurrent controls on every plate. The follow-up (secondary) screen tested active chemical-pairs in concentration series, as well as a few additional assays not tested in the primary screen, some selected negative inactives, and several cases re-run in the concentration series for confirmatory purposes.
Compound,AC50,outcome
O=C1OC[C@H](Cc2cccc(O)c2)[C@H]1Cc1cccc(O)c1,0.686 µM (active),–
CN(C)C(=S)SC(=S)N(C)C,1.03 µM (active),–
CS(=O)(=O)OCCCCOS(C)(=O)=O,–,inactive
